Screening results (PubChem BioAssay)
KB-V1 MDR tox = qHTS assay for MDR1-selective chemotherapeutics: Primary screen using the drug-selected MDR subline cells KB-V1 | KB-V1 MDR cells viability, CellTiter-Glo, 72 h | Potency, µM (titrated, usually from 46.1 µM), hits mostly cytotoxic | hit rate 3.4% among 400,000 | AID 1347076, 2019; note: % is set by controls: 0 for no effect and ±100 for the full control effect; nearly all actives have a fitted effect of over 60% in size
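Compound-treated KB-V1 multidrug-resistant cells, 72 h, 37 degrees C; viability by CellTiter-Glo. Fitted qHTS curves give the values.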
SW480 rereplic = A quantitative high throughput screen for small molecules that induce DNA re-replication in SW480 colon adenocarcinoma cells; hit rate 1.8% among 340,000; AID 624297, 2012; SW480 DNA re-replication, Hoechst DNA content imaging, 48 h; Potency, µM (highest dose often 46.1 µM), inactives show at the top dose re-replication activation, hits mostly activators; note: % of control where 0% means no effect; nearly all actives have a fitted effect of over 55% in size
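Compounds, transferred as 23 nL by pin tool, were incubated with cells for 48 hr; DNA content per nucleus was then quantified by Hoechst staining and fluorescence plate imaging.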
MCF10A rerep = A quantitative high throughput screen for small molecules that induce DNA re-replication in MCF 10a normal breast cells; MCF 10A DNA re-replication, Hoechst nuclear intensity, 48 h; Potency, µM (top dose mostly 46.1 µM), without a hit: at the top dose activity, positive = re-replication, hits mostly activators; hit rate 2.9% among 350,000; note: % of control where 0% means no effect; nearly all actives have a fitted effect of over 50% in size
TSG101-PTAP inh = qHTS Assay for Iinhibitors of HIV-1 Budding by Blocking the Interaction of PTAP/TSG101; Tumor susceptibility gene 101 protein (Homo sapiens), Q99816; Fluorescence polarization, FITC-PTAP peptide / Tsg101 binding; Potency, µM (highest dose often 115 µM), for the others: at the top dose activity change, negative = inhibition, hits mostly inhibitors; 340,000 tested, under 10 active; AID 493005, 2010; active = well fitted inhibition curve with a large enough effect in the main read-out, with a control signal flat, not every such curve was filed as active; inconclusive = small, poorly fitted or top-dose-only effect, or effect the other way, or a change in a side signal; inactive = no such curve, though single readings can be large or run the other way; note: % of control where 0% means no effect
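Fluorescence polarization binding of Tsg101 binding domain (10 uM final) to FITC-labeled PTAP peptide (50 nM final) in HEPES pH 7.5 buffer with NaCl, Tween 20, EDTA, TCEP. Compounds added before peptide; binding 20 min at RT.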
KB-3-1 cytotox = qHTS assay for MDR1-selective chemotherapeutics: Primary screen using the parental adenocarcinoma cell KB-3-1; Potency, µM (titrated, usually from 46.1 µM), actives largely listed as cytotoxic; hit rate 1.4% among 400,000; KB-3-1 viability, CellTiter-Glo ATP luminescence, 72 h; note: % is set by controls: 0 for no effect and ±100 for the full control effect; nearly all actives have a fitted effect of over 60% in size
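Multi-concentration cytotoxicity screen in KB-3-1 cells grown in DMEM lacking phenol red with 10% FBS. After 72 h at 37 °C with compound, ATP-dependent luminescence was recorded.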
RGS4 inhibitor = Inhibitors of Regulator of G Protein Signaling (RGS) 4: qHTS; hit rate 0.039% among 390,000; Transcreener GDP fluorescence polarization, RGS4-accelerated GTP hydrolysis; AID 504845, 2011; Potency, µM (highest dose often 114 µM), for the others: at the highest dose activity change, negative = inhibition, usual class: inhibitors; Regulator of G-protein signaling 4 (Homo sapiens), P49798; note: % is set by controls: 0 for no effect and ±100 for the full control effect; nearly all actives have a fitted effect of over 75% in size
Target sequence (P49798 whole entry, looked up): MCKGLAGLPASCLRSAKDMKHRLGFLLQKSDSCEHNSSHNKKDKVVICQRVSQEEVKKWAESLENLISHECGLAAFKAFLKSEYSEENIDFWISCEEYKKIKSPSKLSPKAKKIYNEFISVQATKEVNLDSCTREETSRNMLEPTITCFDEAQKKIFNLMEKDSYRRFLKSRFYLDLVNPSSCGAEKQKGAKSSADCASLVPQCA
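MLSMR compounds (23 nl, pin-transferred) preincubated 10 min at room temperature with a 500nM (2x) first reagent, then RGS4 at 900nM (2x) plus Transcreener GDP mix added; fluorescence polarization (620/688 nm) read before and after 90 min at 30 °C.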
Numbers without * were called inactive; i = inactive; ? = inconclusive; · = no result given; ! = not active in a repeat; [ ] = dose if it differs, or a comment. Sampled rows, rich in hits. Any-hit rate of the full collection: about 6.6%. Unless noted, calls come from the whole dose curve; as a rule, active = well fitted curve in the direction sought with a large enough effect; inconclusive = small, poorly fitted or top-dose-only effect, or another doubt; inactive = no such curve, though single readings can be large; an effect the other way counts as inactive or inconclusive. Potency is the fitted concentration of half-maximal effect.

SMILES	KB-V1 MDR tox	SW480 rereplic	MCF10A rerep	TSG101-PTAP inh	KB-3-1 cytotox	RGS4 inhibitor
CCOc1ccc(/C=C/c2nc(C#N)c(NCCCN(C)C)o2)cc1	i	18µM*	6.5µM*	-2%	i	-15%
CCOc1ccc(N(CC)S(=O)(=O)N2CCCC(C(=O)NCc3ccccc3OCC)C2)cc1 (stereo unspecified)	i	·	·	·	i	-18%
O=C(/C=C/c1cccc(Cl)c1)Nc1cccc([S+](=O)([O-])Nc2ccccc2F)c1	i	·	·	·	i	·
COc1ccc(Cn2c(C(=O)O)c(CNCc3ccc(C)o3)c3ccc(OC)cc32)cc1	i	·	·	·	8.2µM*	-3%
Cn1c(SCc2ccc(F)cc2)nc2ccc(C(=O)NCc3cccc(Cl)c3)cc21	i	·	·	·	i	25%
CC1CCN(S(=O)(=O)c2ccc3c(ccn3CC(=O)NCc3ccccc3F)c2)CC1	i	·	·	·	i	-6%
Clc1ccc2c(Cl)cc[n+](CCC3CCCCC3)c2c1	i	·	·	·	i	·
Cc1ccc(-c2csc(NC(=O)c3c(C)noc3C)n2)cc1	?	1.6µM*	?	-3%	i	6%
NC(CSC(c1ccccc1)(c1ccccc1)c1ccccc1)C(=O)O (stereo unspecified)	?	6.5µM*	6.5µM*	-7%	3.7µM*	-50%
Nc1ccc(S(=O)(=O)NC2(C(F)(F)F)NC(=O)N(c3cccc(Cl)c3)C2=O)cc1 (stereo unspecified)	i	·	·	·	i	-4%
C=CCN(CC=C)S(=O)(=O)c1ccc2nc(NC(=O)C(C)C)sc2c1	?	?	8.2µM*	-2%	3.7µM*	7%
O=C(c1ccc(S(=O)(=O)Nc2ccccc2)cc1)N1CCC1	i	15µM*	-36%	-5%	i	-1%
CCC1CCCCN1S(=O)(=O)c1cc2c(cc1C)NC(=O)CO2 (stereo unspecified)	i	·	·	·	i	13%
COc1ccc(CCNC(=S)N2CCC(C(=O)c3ccc(F)cc3)CC2)cc1OC	4.1µM*	-15%	-1%	-6%	?	-4%[56.9 µM]
COC(=O)c1c(NC(=O)c2c(-c3ccccc3Cl)noc2C)sc2c1CCC2	?	4%	14%	-2%	i	-9%
CCCCn1c(CN(Cc2ccccc2)Cc2ccccc2)nc2c1c(=O)n(C)c(=O)n2C	?	-2%[9.22 µM]	?	-9%	?	26%
CN(Cc1nc(-c2ccncc2)no1)S(=O)(=O)c1ccc(Cl)cc1	15µM*	-5%	-6%	·	i	14%
Cc1cccc2c1-c1sc(C(=O)NCCCN3CCN(c4cccc(Cl)c4)CC3)cc1CO2	i	·	·	·	?	20%
COc1cccc(Oc2ccc(C(F)(F)F)cc2NC(=O)c2cccc(F)c2)c1	21µM*	-3%	-53%	0%	?	-34%
Cc1cc(C)c(NC(=O)CCn2c(=O)c3cccn3c3ccccc32)c(C)c1	·	·	·	·	·	-5%
O=C(N/C(=C/c1ccc(Br)cc1)c1nc2ccccc2[nH]1)c1ccco1	i	0%	-7%	-3%	i	28%
COc1ccc(-c2c(-c3cc(OC)c(OC)c(OC)c3)noc2C)cn1	1.6µM*!	7.3µM*	1.6µM*	0%	1.6µM*	8%
O=C(CN1C(=O)c2ccccc2S1(=O)=O)Nc1ccccc1	i	0%	6.5µM*	-6%	i	-10%
Cc1ccc(NC(=O)c2ccc(C)c(S(=O)(=O)N3CCOCC3)c2)nc1	15µM*	-6%	7%	0%	i	6%
